Screens as filed in PubChem.
This is a sample that favours compounds with a hit; in the whole collection about 1.3% have one here.
LRH-1 inv ag = suppresses constitutive activity of human LRH-1 | O00482 | HEK293T StAR-luciferase reporter, LRH-1 transfected, 24 h | inhibition, % at 3.6 µM | actives 0.13% (n = 360,000) | AID 602396;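 active = inhibition above the mean inhibition of all tested compounds plus 3 SD, cut at about 73% in these data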;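 note: 0% = DMSO wells and 100% = reporter-only cells lacking LRH-1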
SRC1 inh = inhibitors of human steroid receptor coactivator 1 (SRC1). HEK293 GAL4-SRC1 luciferase reporter, luminescence. inhibition, % at 3.6 µM. actives 0.12% (n = 360,000). AID 588354;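 active = inhibition above the campaign mean plus 3 SD, with each screening campaign given its own cutoff, cut at about 60% in these data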;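 note: 0% = DMSO treated cells and 100% = gossypol at 36 µM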
Gli-Sufu block = blocks Gli-Sufu signaling in a luciferase reporter; AID 588413; actives 0.74% (n = 340,000); inhibition, % at 5 µM; Sufu-KO-LIGHT fibroblasts, Gli luciferase reporter luminescence;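 active = inhibition above about 55%, limit read from the data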;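 note: 0% = DMSO-treated cells and 100% = wells with medium but no cells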
NR2F2 inh = blocks human COUP-TFII nuclear receptor; P24468; HEK293T NGFI-A luciferase reporter, luminescence; inhibition, % at 8.6 µM; actives 0.7% (n = 370,000); AID 686940;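 active = inhibition above a per-plate cutoff, mean inhibition of test wells between control levels plus 3 SD, cut at about 38% in these data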;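 note: cells cotransfected with COUP-TFII expression vector driving the NGFI-A reporter; 0% = median of COUP-TF2 test wells and 100% = reporter-only cells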
SRC3 inh = inhibits human SRC3 coactivator; Q9Y6Q9; HEK293 GAL4-SRC3 luciferase reporter, luminescence; inhibition, % at 3.6 µM; actives 0.17% (n = 360,000); AID 588352;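 active = inhibition above a per-campaign cutoff, the mean of all compounds plus 3 SD, cut at about 60% in these data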;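 note: 0% = DMSO-treated cells and 100% = gossypol-treated cells at 36 µM; higher means less SRC3-driven luciferase light from the GAL4 reporter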
SRC2 inh = inhibits human steroid receptor coactivator 2; Q15596; HEK293 GAL4-SRC2 luciferase reporter, luminescence; inhibition, % at 9 µM; actives 0.17% (n = 370,000); AID 651957;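 active = inhibition above the mean inhibition of all tested compounds plus 3 SD, set per campaign, cut at about 52% in these data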;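 note: 0% = DMSO treated cells and 100% = cells given Gossypol at 36 µM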
Target sequence (Q15596 whole entry, looked up, the tested form may be a part): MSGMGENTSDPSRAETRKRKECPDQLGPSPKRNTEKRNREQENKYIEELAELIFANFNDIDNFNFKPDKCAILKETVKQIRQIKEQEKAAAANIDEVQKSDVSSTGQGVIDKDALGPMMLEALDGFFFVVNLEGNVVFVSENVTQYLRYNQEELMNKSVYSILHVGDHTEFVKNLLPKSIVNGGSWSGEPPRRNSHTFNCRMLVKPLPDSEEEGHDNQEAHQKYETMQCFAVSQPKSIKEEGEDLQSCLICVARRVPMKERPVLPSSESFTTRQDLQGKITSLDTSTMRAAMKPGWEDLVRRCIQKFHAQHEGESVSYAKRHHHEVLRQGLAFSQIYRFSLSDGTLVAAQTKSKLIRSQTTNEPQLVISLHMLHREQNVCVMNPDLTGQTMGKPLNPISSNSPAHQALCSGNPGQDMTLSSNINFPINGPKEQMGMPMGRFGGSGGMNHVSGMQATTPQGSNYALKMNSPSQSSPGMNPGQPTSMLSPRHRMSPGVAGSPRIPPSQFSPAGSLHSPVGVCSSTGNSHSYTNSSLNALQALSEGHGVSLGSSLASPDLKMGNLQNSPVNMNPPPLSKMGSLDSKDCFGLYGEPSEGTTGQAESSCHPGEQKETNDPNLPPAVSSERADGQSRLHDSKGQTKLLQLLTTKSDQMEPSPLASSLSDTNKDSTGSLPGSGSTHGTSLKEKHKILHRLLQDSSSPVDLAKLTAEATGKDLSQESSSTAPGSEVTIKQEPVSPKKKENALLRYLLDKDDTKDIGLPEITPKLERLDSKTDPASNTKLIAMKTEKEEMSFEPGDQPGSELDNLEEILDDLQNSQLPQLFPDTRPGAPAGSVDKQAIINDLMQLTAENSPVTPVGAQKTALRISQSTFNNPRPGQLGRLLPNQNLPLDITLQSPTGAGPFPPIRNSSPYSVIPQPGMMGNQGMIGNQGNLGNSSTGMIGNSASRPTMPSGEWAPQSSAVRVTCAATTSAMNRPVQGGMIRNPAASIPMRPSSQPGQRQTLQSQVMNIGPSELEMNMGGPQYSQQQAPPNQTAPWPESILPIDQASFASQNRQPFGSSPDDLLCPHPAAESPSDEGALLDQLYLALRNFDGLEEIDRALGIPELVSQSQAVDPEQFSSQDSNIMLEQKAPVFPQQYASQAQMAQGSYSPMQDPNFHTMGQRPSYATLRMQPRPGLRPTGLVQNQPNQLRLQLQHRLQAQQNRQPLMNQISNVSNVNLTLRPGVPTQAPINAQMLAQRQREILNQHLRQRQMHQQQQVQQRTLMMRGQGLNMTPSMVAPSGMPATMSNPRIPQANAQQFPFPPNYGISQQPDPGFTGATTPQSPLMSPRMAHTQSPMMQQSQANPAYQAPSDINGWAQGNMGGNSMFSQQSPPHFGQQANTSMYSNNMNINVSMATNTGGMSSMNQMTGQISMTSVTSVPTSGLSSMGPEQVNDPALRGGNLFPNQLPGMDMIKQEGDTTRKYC
An asterisk follows results filed as active; x = no result given; ! = not active in a repeat.

SMILES	LRH-1 inv ag	SRC1 inh	Gli-Sufu block	NR2F2 inh	SRC3 inh	SRC2 inh
Cc1[nH]n(-c2ccccc2)c(=O)c1/C=N/Nc1nncc(-c2ccccc2)n1	1	24	85*	-17	55	28
CCCC(=O)N(Cc1cc(=O)[nH]c2ccccc12)c1ccc(C)cc1C	3	11	-1	-7	-14	6
CN(CC(=O)Nc1ccncc1)S(=O)(=O)c1ccc(Br)cc1	2	13	2	9	2	12
COc1ccc(C(=O)OCCN2CCN(C3CN(Cc4cn(Cc5ccccc5Cl)nn4)S(=O)(=O)C3)CC2)cc1OC (stereo not drawn)	x	x	x	35	x	-1
COc1cccc(N=Nc2ccc(O)c3ncccc23)c1	-35	-28	68*	-9	-15	-36
Cc1cccc(NC(=O)c2onc3c2CCCC3)c1C	-161	-75	11	-35	-63	-35
CCOC(=O)Cn1cc(CN2C(C(=O)OC)CN(C3CCCC3)CCS2(=O)=O)nn1 (stereo not drawn)	x	x	x	-12	x	23
COC(=O)CCC[C@H](C)[C@@H](NS(=O)(=O)c1ccc(C)cc1)C(C)(C)C	x	x	x	16	x	-9
CCCN1CC(=O)N2[C@H](C[C@@]3(n4ccc5ccccc54)c4ccccc4N(S(=O)(=O)c4ccccc4)[C@@H]23)C1=O	x	x	x	-9	x	3
COC1=C(C)C(=O)C2=C(C1=O)C1C3CC4=C(C(=O)C(OC)=C(C)C4=O)C(CNC(=O)C(C)=O)N3C(C#N)C(C2)N1C (stereo not drawn)	96*	84*	81*	52*	85*	63*
N#CCCCc1cn(-c2cccc(-c3noc4c3C(=O)N(CC(=O)N3CCOCC3)CC4)c2)nn1	x	x	x	2	x	-44
Cc1cc(C(C)(C)CC(C)(C)C)ccc1OCCOCC[N+](C)(C)Cc1ccccc1	-20	9	65*	17	-15	-10
Cc1ccc2cc(CN(Cc3ccco3)S(=O)(=O)c3c(C)ccc4nsnc34)c(=O)[nH]c2c1	-24	-1	5	-3	-5	77*
Nc1nc(N)nc(-c2cc(O)ccc2O)n1	54	71*	-19	25	59	39
COc1cc([C@@H]2c3cc4c(cc3[C@@H](O[C@@H]3O[C@@H]5CO[C@@H](C)O[C@H]5[C@H](O)[C@H]3O)[C@H]3COC(=O)[C@H]23)OCO4)cc(OC)c1O	61	80*	82*	-53	65*	-24
CCCCCN1CCCCC(NC(=O)c2c(F)cccc2F)C1=O (stereo not drawn)	x	x	x	-16	x	6
COC(=O)c1cc2c(c3c4ccccc4n(S(=O)(=O)c4ccc(C)cc4)c13)C(=O)N(CC(C)C)C2	x	x	x	1	x	-34
O=C(Cc1c(Cl)cccc1Cl)Nc1ccncc1	44	-46	-7	-11	18	9
Cc1ccc(S(=O)(=O)N2CCN(C(=O)c3cccn3C)CC2)cc1	x	x	x	7	x	8
CC(=O)Nc1ccc(NC(=S)NC(=O)/C=C/c2ccc(Cl)cc2)cc1	-15	2	-6	14	4	-24
O=[N+]([O-])c1cc(O)c2ncccc2c1	x	x	67*	17	x	-42
Cc1nc2ccccn2c1-c1csc(Nc2cccc(O)c2)n1	31	11	7	9	15	18
CC(=NNC(=S)SCc1ccccc1)c1ccccn1	4	-4	78*	0	-22	-18
CC(C)(C)NC(=O)COC(=O)c1snc(C(=O)NC2CCCCC2)c1N	30	17	-4	67*	15	36
COc1cc(C(=O)/C=C/c2cccnc2)c([N+](=O)[O-])cc1OC	51	40	1	28	56	61*
SMILES	LRH-1 inv ag	SRC1 inh	Gli-Sufu block	NR2F2 inh	SRC3 inh	SRC2 inh
Nc1ccccc1-c1nc2ccccc2[nH]c1=O	-76	-67	-5	-38	-46	-34
O=C(N/N=C/c1c(O)ccc2ccccc12)c1ccc[n+](CCO)c1	31	-14	4	6	-2	-10
CS(=O)(=O)N1c2ccccc2C[C@H]1Cc1cc2ccccc2o1	x	x	x	10	x	x
CCN1/C(=C/c2ccc3ccccc3[n+]2CC)C=Cc2ccccc21	98*	68*	92*	75*	87*	12
O=C(c1ccccc1)c1ccc(OCC(O)CN2CCCCC2)cc1 (stereo not drawn)	4	0	3	-1	17	-23
CN(c1ccccc1C(=O)Nc1ccc(S(=O)(=O)N2CCCC2)cc1)S(C)(=O)=O	5	-5	-2	8	-3	4
OCCC(N1CCOCC1)C(O)(c1ccccc1)c1ccccc1 (stereo not drawn)	x	x	x	-4	x	-8
C[n+]1ccc(/C=C/c2ccccc2O)c2ccccc21	8	5	2	-18	22	23
Cc1cc(Cl)c(S(=O)(=O)N2CCN(c3ccc(F)cc3)CC2)cc1OCC(=O)NC1CCCCC1	1	18	58*	11	17	6
C=CCN(CC#Cc1ccc(C(F)(F)F)cc1)Cc1ccc(OC)cc1OC	x	x	x	-1	x	19
CN(C)CC1CCC/C(=C\c2ccc(OC(=O)c3ccc(Cl)cc3)cc2)C1=O (stereo not drawn)	53	67*	10	-9	51	-21
CCn1c(C)nc2cc(-c3nc4n(n3)Cc3ccccc3-4)ccc21	95*	91*	87*	x	86*	x
CC1=[N+](C)c2ccc3ccccc3c2C1(C)C	-11	4	70*	6	-8	9
CN(Cc1cnc2nc(N)nc(N)c2n1)c1ccc(C(=O)N[C@@H](CCC(=O)O)C(=O)O)cc1	41	68*!	57*!	26	61	11
NC(=O)c1cc2ccncc2c2ccccc12	42	82*	-19	37	65*	56*
C/C(=N\NC(=O)c1cc(-c2cccs2)nc2ccccc12)c1ccccn1	20	14	93*	-3	-7	-1
Oc1ccc(CN2CCc3ccccc3C2)c2cccnc12	14	-1	84*	10	13	20
C[C@@H]1COc2cc(Br)ccc2S(=O)(=O)N1Cc1cn(Cc2ccc(F)cc2)nn1	x	x	x	-24	x	13
CC(C)(C)c1nnc(N/N=C/c2cc(Br)ccc2O)n(N)c1=O	2	67*	55	5	76*	32
COc1ccc(C(=O)NC2CC3CCCC(C2)N3CC(C)C)cc1 (stereo not drawn)	9	2	20	-14	5	95*
C/C(=N\NC(=O)c1cc(Br)ccc1O)c1ccccn1	-31	-9	66*	2	-5	19
CC(=O)N1CCN(c2ccc(Oc3ccc([N+](=O)[O-])c(C(F)(F)F)c3)cc2)CC1	42	31	67*	x	20	x
O=C(Nc1nc(-c2ccccn2)cs1)c1cc(Cl)ccc1[N+](=O)[O-]	37	27	65*	21	16	-28
COc1ccccc1CNc1nc(NCc2cccs2)nc2ccsc12	22	-12	x	18	-9	4
Nc1ncnc(N2CCc3ccccc32)c1[N+](=O)[O-]	33	73*	-25	35	65*	44
